# FMDV antiviral: blocks foot and mouth disease virus; FMDV antiviral cell-based qHTS; AID 1159524; Potency, µM (doses to about 57.9 µM), most hits filed as inhibitors; hit rate 1.2% among 410,000; calls by dose curve; tested in HEK293T cells; further: read-out not given here; nearly all actives have a fitted effect of over 45% in size
# Marburg entry inh: blocks Marburg virus binding to or entry into cells. Marburg virus pseudotyped entry inhibition, cell reporter. Potency, µM (series often up to 37.8 µM), usual class: inhibitors. hit rate 1.8% among 300,000. AID 540276; calls by dose curve; tested in HEK293 cells
# Vaccinia Venus: inhibitors of vaccinia virus (Venus reporter); Vaccinia virus Venus reporter expression, fluorescence; Potency, µM (highest dose often 36.5 µM), actives largely listed as inhibitors; hit rate 0.46% among 330,000; calls by dose curve; tested in A549 cells; further: nearly all actives have a fitted effect of over 30% in size
# VACV mCherry inh: vaccinia inhibition (mCherry reporter) | hit rate 0.63% among 310,000 | Vaccinia virus mCherry reporter infection, fluorescence | Potency, µM (titrated, usually from 36.5 µM), most hits filed as inhibitors | AID 720579; calls by dose curve; tested in A549 cells; further: nearly all actives have a fitted effect of over 35% in size
# Lassa entry inh: Lassa virus entry inhibition; Lassa virus pseudotype entry inhibition, cell reporter; Potency, µM (series often up to 37.9 µM), actives largely listed as inhibitors; hit rate 1.2% among 300,000; AID 540256; calls by dose curve; tested in HEK293 cells; further: nearly all actives have a fitted effect of over 50% in size
# HCMV antiviral: human cytomegalovirus inhibition; hit rate 4.5% among 410,000; activity change, negative = inhibition, % at 57.5 µM; AID 1259415; HFF cells, HCMV-luciferase reporter, 72 h; hits give low values; in the data active means activity change below about -60%; inconclusive means no clear call, values can overlap the other calls; inactive means above about -39%
#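 Steps: HFFs plated, 16 h 37C; compounds added; HCMV-luciferase added to MOI 1 PFU/cell; 72 h 37C; OneGlo reagent, 5 min room temperature; luminescence read, normalized to controls.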
# Numbers stand for hits; n = inactive; u = inconclusive; x = no result given; + = active, no number; [ ] = dose if it differs, or a comment. Rows were chosen to be rich in hits. Some 6.5% of all compounds tested hit in one or more screens of this group.
SMILES,FMDV antiviral,Marburg entry inh,Vaccinia Venus,VACV mCherry inh,Lassa entry inh,HCMV antiviral
CC12C=C(C=Cc3ccccc3)C(C)(C1)C(c1ccccc1)CC2=O (stereo not given),x,n,x,x,x,x
CCOc1ccc(-c2nc(C#N)c(N3CCCCCC3)o2)cc1,n,x,n,n,x,-70
Cn1c(CNC(=O)CNC(=O)Cc2ccccc2)cc(=O)n(C)c1=O,n,x,x,x,x,n
Cc1[nH]c2ccc(-c3nnc(SCC(=O)c4ccc(F)cc4)o3)cc2c1C,x,n,n,n,9.2µM,u
O=C(Nc1ccc([N+](=O)[O-])cc1Cl)c1cccc([N+](=O)[O-])c1,n,x,n,n,x,n
Cc1c(C(=O)Nc2ccc(F)c(C(F)(F)F)c2)sc2nc(-c3ccccc3)cn12,n,x,u,n,n,-98
Cn1c(=O)oc2cc(S(=O)(=O)NC(CC(=O)O)c3cccc(Br)c3)ccc21 (stereo not given),n,x,n,n,n,n
CCCc1c(C(=O)N/N=C(\CC)c2ccccc2)nnn1-c1nonc1N,n,x,n,n,x,-63.4
CCCCCNC(=O)c1ccc(NS(=O)(=O)c2ccc3[nH]c(=O)[nH]c3c2)cc1,n,n,n,n,n,-95
C/C(=N\NC(=S)Nc1cccc(C)c1)c1ccccc1,n,n,n,n,u,n
C=CCc1ccccc1OCC(O)CNC1CCCC1 (stereo not given),n,x,x,x,x,n
Cc1cc(Cl)c(S(=O)(=O)NC(C(=O)O)C(C)C)cc1OCC(=O)NC1CCCCC1 (stereo not given),n,n,x,x,n,n
Cc1nc2ccccc2c(=O)n1/N=C/c1ccc(O)cc1O,n,n,n,u,n,n
Cc1ccc(-c2nn(-c3ccccc3)cc2C=O)o1,n,u,n,n,u,n
CCOc1cccc2sc(N(Cc3cccnc3)C(=O)C3CCCCC3)nc12,n,x,n,n,n,+
COCc1c(C(=O)NCC2CCCN(C)C2)cnn1-c1ncc2c(n1)-c1ccccc1CCC2 (stereo not given),n,x,n,n,x,x
Oc1cccc(/C=N/N=C/c2cccc(O)c2O)c1O,n,u,n,n,11µM,n
CCC(=O)n1nc(-c2ccc(Cl)cc2)nc1N,n,x,x,x,x,n
COc1ccc(NS(=O)CCCc2ccccc2)cc1 (stereo not given),n,x,n,n,x,n
O=C(NCCNC(=O)c1cc(Cl)ccc1Cl)c1cnccn1,n,n,n,n,n,n
CCNc1ccc(Br)cc(C(=O)/C=C/c2ccccc2Cl)c1=O,u,16µM,x,x,u,-103
CN1CCc2cc3c(c4c2[C@H]1[C@H](O)c1ccccc1-4)OCO3,n,n,n,u,n,-71
NNC(=O)c1cccc(COc2ccc3c(c2)CCC3)c1,13µM,u,n,n,2.1µM,n
C#CCNC(=O)C1CCN(c2cc(C)nc(-c3ccccc3)n2)CC1,n,n,n,n,n,-95
Cc1cc(C(=O)CSc2nnc(Nc3ccccc3F)s2)c(C)n1CC1CCCO1 (stereo not given),u,n,n,n,n,n
SMILES,FMDV antiviral,Marburg entry inh,Vaccinia Venus,VACV mCherry inh,Lassa entry inh,HCMV antiviral
Cc1ccc(S(=O)(=O)N(CC(=O)N2CCc3ccccc3C2)c2ccc(C)c(C)c2)cc1,n,x,n,n,u,n
COc1cc(=O)n2c(c1C(=O)N(C)Cc1nccs1)CCN(Cc1cc(C)cc(C)c1)CC2,n,x,n,n,x,x
O=C(NCCc1ccccc1)[C@@H]1CC=C[C@@H]2CCN(C3CCCCC3)C(=O)[C@@H]21,n,x,n,n,x,n
Cc1ccc(N=C2N=C(N)c3ccccc32)cc1C,n,u,x,x,u,-62.7
C=CCN1c2ccccc2[C@]23CCC(=O)N(CC4CC4)C2=NC(C(=O)OC)=C(C(=O)OC)[C@H]13,x,n,x,x,x,x
CCN(CC(=O)Nc1cccc(OC)c1)c1ncnc2sc(C)c(C)c12,20µM,u,n,n,n,-74
CCOC(=O)C1CCN(CCC(=O)Nc2ccc(C)c(C)c2)CC1,n,x,x,x,x,-67
O=C(CCN1CCN(Cc2ccccc2)CC1)NNC(=O)Cc1ccc(Cl)c(Cl)c1,n,n,u,28.2µM,n,n
COc1ccc(S(=O)(=O)N(Cc2cccnc2)Cc2cc3ccccc3[nH]c2=O)cc1,n,x,x,x,x,u
